# aSyn rescue: alpha-synuclein toxicity inhibition in yeast; Yeast expressing alpha-synuclein, growth rescue, BacTiter-Glo, 24 h; Potency, µM (highest dose often 46.1 µM), most hits filed as activators; 370,000 compounds, 0.14% hits; AID 652106; also: nearly all actives have a fitted effect of over 65% in size
#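 Galactose-induced alpha-syn yeast (OD600=0.02, raffinose-pregrown) + pinned cpd, 24 hr, 30 deg C; growth by BacTiter-Glo luminescence. Growth restoration scores as activation.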
# FUS yeast rescue: suppressors of FUS proteinopathy in yeast. S. cerevisiae FUS-expressing, growth rescue, OD600, 24 h. Potency, µM (doses to about 76.6 µM), actives largely listed as activators. 390,000 compounds, 0.24% hits; also: nearly all actives have a fitted effect of over 55% in size
#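 Quantitative HTS measuring growth restoration of FUS-toxic yeast. Galactose-induced cells (OD 0.005) were exposed 24hr at 30C to compounds at several concentrations, then absorbance at 600 nm was recorded.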
# Abeta rescue: compounds reversing amyloid beta toxicity in yeast; yeast expressing A-beta42, growth rescue, OD600, 48 h; response scale: 0% DMSO, 100% iron-clioquinol control; Potency, µM (series often up to 46.1 µM), actives largely listed as activators; 410,000 compounds, 0.063% hits; AID 1347071; also: nearly all actives have a fitted effect of over 55% in size
#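 Growth rescue measured by 600 nm absorbance after 48 h yeast culture at 30 C with compound. Values normalized between DMSO and an equimolar ferric chloride plus clioquinol control.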
# TDP-43 yeast inh: rescues yeast growth from TDP-43 toxicity | Potency, µM (series often up to 46.1 µM), actives largely listed as activators | 410,000 compounds, 1.8% hits | AID 652104 | TDP-43 expressing yeast growth rescue, BacTiter-Glo, 24 h; also: nearly all actives have a fitted effect of over 50% in size
#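 Luminescence from BacTiter-Glo reports growth of TDP-43-expressing yeast after 24 hr at 30 deg C with compound. Cells were raffinose-pregrown to mid-log, then seeded in galactose medium at OD600=0.02.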
# Mito fusion yeast: inhibitors of mitochondrial division or activators of mitochondrial fusion | S. cerevisiae fusion-defective mutant growth rescue, CellTiterGlo 48 h | Potency, µM (titrated, usually from 46.1 µM), hits mostly activators | 320,000 compounds, 0.23% hits | AID 485298; also: nearly all actives have a fitted effect of over 45% in size
#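 Luminescent cell viability in 1536-well qHTS format served as the measure of rescued growth in ts fusion-mutant S. cerevisiae cultured on non-fermentable YPEG for 48 hours at 37C.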
# Hits are given with their value; - = inactive; ? = inconclusive; . = not tested or not shown; ! = not confirmed by another sample; [ ] = dose if it differs, or a comment. In the library only some 2.2% were active in any assay of this set; here they are far more common. Calls follow the shape of the dose curve; as a rule, active = well fitted curve in the direction sought with a large enough effect; inconclusive = small, poorly fitted or top-dose-only effect, or another doubt; inactive = no such curve, though single readings can be large; an effect the other way counts as inactive or inconclusive.
SMILES,aSyn rescue,FUS yeast rescue,Abeta rescue,TDP-43 yeast inh,Mito fusion yeast
COc1cccc(C(NC(C)=O)c2nc(-c3ccc(C)c(C)c3)cs2)c1 (stereo not given),18µM,-,-,-,.
CCc1c(C)nc2nncn2c1NCc1ccc(OC)cc1,.,-,-,-,.
O=C(O)C1C2CCC(CC2)C1C(=O)N1CCN(Cc2ccc(F)cc2)CC1 (stereo not given),-,-,-,20µM,-
COc1cccc(NC(=O)CN2CCSc3ccccc32)c1,-,-,-,22µM,-
COc1ccc(/C=C/C(=O)Nc2ccc(OC)nc2)cc1,-,-,-,-,-
Cc1ccc(S(=O)(=O)N2CCN(C(=O)c3ccc4c(c3)OCO4)CC2)cc1,-,-,-,-,-
C[C@@]12C(=O)Nc3ccc(Br)cc3C(=O)N1[C@H]1c3cc(Br)ccc3OC[C@@H]1[C@@H]2c1ccccc1,-,-,-,-,-
CCCc1ccc(C(C)NC(=S)NCc2ccc(F)cc2)cc1 (stereo not given),-,-,3.5µM,-,-
CCn1c(CCCCc2n[nH]c(=S)n2CC)n[nH]c1=S,-,-,-,-,-
O=C(Nc1ccccc1)c1ccccc1Oc1ccc(C(F)(F)F)cc1[N+](=O)[O-],-,-,-,20µM,?
CCc1cc(-c2n[nH]c(=S)n2CC)cs1,-,.,-,?,-
Cc1ccc(-c2nc3cc(Cl)ccc3o2)cc1NC(=O)COc1ccccc1C,-,.,.,.,.
CN(C)C(=O)/C=C\c1cn(-c2ccccc2)nc1-c1ccc2c(c1)OCCO2,-,-,-,-[0.397 µM],18µM
CCOC(=O)c1ccc(N/C(=N\S(=O)(=O)c2ccccc2C)c2ccccc2)cc1,-,-,-,25.1µM,-
O=C(CC(O)CCc1ccccc1)c1ccc(O)cc1 (stereo not given),-,-,?,10µM,.
CCCCOc1ccc(S(=O)(=O)NNC(=O)c2cc3ccccc3o2)cc1,-,.,-,-,11µM
COc1ccc(-c2nc(SCC(=O)c3ccc(OC)c(Br)c3)n[nH]2)cc1,.,-,-,-,.
CCc1ccc(-c2cc(C)no2)cc1S(=O)(=O)Nc1ccc(Cl)cc1,.,?,-,22.4µM,.
Cc1ccc(Nc2c3c(nc4nc(-c5cccs5)nn24)CCCC3)cc1F,.,-,-,-,.
Cc1c(C(=O)NCc2cccc([N+](=O)[O-])c2)sc(=O)n1Cc1cccc(F)c1,-,-,-,18µM,.
COc1cccc(C(=O)NCCSc2c(C)[nH]c3ccccc23)c1OC,?,-,-,?,-
O=C(O)c1ccc(N/N=C/c2cccc(C(F)(F)F)c2)cc1,-,-,-,13µM,-
COc1ccc(O)c(/C=N/Nc2nc(Nc3ccccc3)nc(-n3nc(C)cc3C)n2)c1,-,-,?,22µM,-
N#Cc1ccc(-c2nc3ccc(Cl)cn3c2Cc2cccc(F)c2)cc1,-,-,-,-,.
COCc1cccc(-c2csc(C(C)(O)c3ccccc3)n2)c1 (stereo not given),-,-,-,35.5µM,.
SMILES,aSyn rescue,FUS yeast rescue,Abeta rescue,TDP-43 yeast inh,Mito fusion yeast
C=CCN1C(=O)[C@@H](CC(=O)N2CCN(C(=O)OCC)CC2)[C@]2(C(=O)OC)CCCCC=C12,.,-,.,.,.
COC(=O)CSc1ncc(S(=O)(=O)c2ccccc2)c(=O)[nH]1,-,-,-,-,-
COc1ccccc1/C=N/NC(=O)c1ccccc1Cl,-,-,-,-,-
COc1ccc2c(c1)OC[C@H]1[C@H]2N2C(=O)c3ccc(C)cc3NC(=O)[C@@]2(C)[C@H]1c1ccccc1,-,?,-,-,.
C=CCc1cccc(/C=N/NC(=O)c2ccccc2Br)c1O,?,-,?,16µM,-
COc1ccc(NC(=O)/C(Cl)=C(/Cl)S(=O)Cc2ccccc2)cn1 (stereo not given),-,.,-,3.55µM,-
NNc1ccc(Cc2ccc(Cl)cc2Cl)nn1,-,-,-,-,-
Cc1ccc2c(Cl)cc(Cl)c(OCC(=O)O)c2n1,-,-,-,14µM,-
Cc1cccn2c(=O)c(C(=O)N3CCN(c4ccccc4F)CC3)cnc12,.,-,-,-,.
O=C(c1cc(Br)cc(Br)c1)N1CCC(Oc2cccnc2)CC1,.,-,.,.,.
Cc1ccc(Nc2nc(N)c([N+](=O)[O-])c(NCc3ccccc3)n2)cc1,-,-,-,-,-
CCCNC(=O)OCc1cccnc1Sc1ccc(C)cc1,-,-,-,20µM,-
Cc1cccc(Nc2nc(NCc3ccco3)nc(N)c2[N+](=O)[O-])c1,-,-,-,-,-
Cc1ccc(N(CC(=O)N2CCN(c3ccc(Cl)cc3)CC2)S(=O)(=O)c2c(C)nn(C)c2C)cc1,.,-,-,-,.
CCCS(=O)(=O)c1c(S(=O)(=O)CCC)c2cc(C(C)(C)C)ccn2c1C(=O)c1ccc(OC)c(OC)c1,.,-,-,-,.
COc1ccc(C(C)NC(=S)NCc2ccc(F)cc2)cc1OC (stereo not given),-,-,-,-,-
Cc1ccc(Nc2nc(-c3sc(N)nc3C)cs2)cc1,-,?,-,-,-
Cc1ccccc1OCC(=O)Nc1cc(C)c(O)c(-c2nc3ccccc3o2)c1,-,.,.,.,.
COc1ccc(C(=O)NNC(=S)NC(=O)c2ccco2)cc1,-,-,-,?,-
O=C(CCCl)Nc1nc2c(s1)CCc1ccccc1-2,-,-,-,22.4µM,-
Cc1cccc(OCC(=O)Nc2ccc3nc(C)sc3c2)c1,-,-,-,2.5µM,-
COc1ccc(NC(=O)Cn2ncc3c2-c2ccccc2OC3)cc1Cl,.,-,-,-,.
Cc1cc(Nc2cc(Cl)ccc2C)n2nc(Cc3ccccc3)nc2n1,.,-,-,35µM,.
CC(C)CN1C(=O)C[C@@]2(C(=O)N(C)c3ccc(NS(=O)(=O)c4ccc(F)cc4)cc32)C1c1ccccc1 (stereo not given in full),.,-,.,.,.
O=C(CSC1=NS(=O)(=O)c2ccccc21)Nc1ccccc1,?,-,-,35µM,-
SMILES,aSyn rescue,FUS yeast rescue,Abeta rescue,TDP-43 yeast inh,Mito fusion yeast
CCOC(=O)c1ccc(N=Cc2nc(-c3ccccc3)oc2OC(C)=O)cc1,-,-,-,15.8µM,-
O=C(NNc1nc2c(F)cccc2s1)c1ccc(F)cc1,-,-,-,10µM,-
C=C(C)c1cccc(C(C)(C)NC(=O)Nc2ccc(C)cn2)c1,-,.,-,12.6µM,?
COc1ccccc1-c1oc2ccccc2c1C#CCO,-,-,-,-,.
Cc1cc(-c2ccc(C)c(S(=O)(=O)NCc3ccc(Cl)cc3)c2)on1,.,-,-,31.6µM,.
Cc1ccc(-c2nc3ccc(Cl)cn3c2Cc2ccccc2C(F)(F)F)cc1,-,?,-,22µM,.
COc1ccc(C(=O)OCCN(C)C2CN(Cc3cn(Cc4ccccc4Cl)nn3)S(=O)(=O)C2)cc1OC (stereo not given),.,-,.,.,.
Clc1cccc(CNc2ccn3nc(-c4ccco4)cc3n2)c1,?,-,-,16µM,.
CC(CNC(=O)c1cc(-c2ccccc2)n[nH]1)c1ccccc1 (stereo not given),.,-,-,35µM,.
CCCOc1ccc(CNC(=O)c2ccc3c(c2)N(Cc2ccccc2)CCS3)cc1,.,-,-,-,.
Cc1ccc(SC(C)C(=O)N2CCCC2)cc1 (stereo not given),-,-,-,-,-

# Screens: PubChem, National Center for Advancing Translational Sciences (NCATS)
